Results taken from the supplement of paper PMC9801561.
± gives the standard deviation of the averaged measurements.

System: Escherichia coli Nissle 1917
Test: area under OmniLog respiration curve over 48 h (OmniLog units x h); higher = more growth / nutrient utilisation; extreme values may be limits of the assay
Details: nutrient role: sole sulfur source (pyruvate carbon); incubation: 48 h, 37 °C
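Wherever DuctApe activity index of respiration/growth curve (0 no growth to 9 maximum) is given: biolog PM4 phosphorus and sulfur plates, tetrazolium violet dye reduction read in the OmniLog every 15 min, kinetic curves scored by DuctApe, each plate run in triplicate.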

SMILES | area under OmniLog respiration curve
CS(=O)(=O)CC[C@H](N)C(=O)O [L-Methionine Sulfone] | 31.6 ± 21
O=S(=O)(O)O [Sulfate] | 6810 ± 400
C[C@H](CCC(=O)NCCS(=O)(=O)O)[C@H]1CC[C@H]2[C@@H]3[C@H](O)C[C@@H]4C[C@H](O)CC[C@]4(C)[C@H]3C[C@H](O)[C@]12C [Taurocholic acid] | 2500 ± 890
CS(=O)(=O)O [Methane Sulfonic acid] | 5490 ± 300

System: Escherichia coli Nissle 1917
Test: DuctApe activity index of respiration/growth curve (0 no growth to 9 maximum) (index 0-9); higher = more growth / nutrient utilisation, active = 3 or more; extreme values may be limits of the assay
Details: nutrient role: C-Source, carbohydrate; incubation: 48 h, 37 °C

SMILES | DuctApe activity index
OC[C@H]1O[C@H](OC[C@H]2O[C@H](OC[C@H]3O[C@H](O[C@]4(CO)O[C@H](CO)[C@@H](O)[C@@H]4O)[C@H](O)[C@@H](O)[C@@H]3O)[C@H](O)[C@@H](O)[C@H]2O)[C@H](O)[C@@H](O)[C@H]1O [Stachyose] | 1.33 (inactive)
OC[C@H]1O[C@H](O[C@H]2[C@H](O)[C@@H](O)[C@H](O)O[C@@H]2CO)[C@H](O)[C@@H](O)[C@@H]1O [Maltose] | 7.67 (active)
O[C@@H]1[C@@H](O)[C@@H](O)CO[C@H]1O [L-Arabinose] | 8 (active)
OC[C@@H](O)[C@H](O)[C@@H](O)CO [Xylitol] | 0 (inactive)
Nc1ncnc2c1ncn2[C@H]1C[C@H](O)[C@@H](CO)O1 [2`-Deoxyadenosine] | 8.67 (active)
OC[C@H]1O[C@@H](O[C@H]2[C@H](O)[C@@H](O)[C@@H](O)O[C@@H]2CO)[C@H](O)[C@@H](O)[C@H]1O [a-D-Lactose] | 7.67 (active)
OC[C@@H](O)C(O)[C@H](O)CO [D-Arabitol] | 0 (inactive)
OC[C@H]1OC(O)[C@@H](O)[C@@H](O)[C@@H]1O (stereo partly drawn) [D-Mannose] | 8 (active)
OC[C@H]1OC(O)[C@H](O)[C@@H](O)[C@@H]1O (stereo partly drawn) [a-D-Glucose] | 7.67 (active)
OC[C@@H](O)[C@H](O)[C@H](O)[C@@H](O)CO [Dulcitol] | 6 (active)
OCC1(O)OC[C@H](O)[C@@H](O)[C@@H]1O (stereo partly drawn) [L-Sorbose] | 7 (active)

Same assay, conditions: nutrient role: C-Source, carboxylic acid; incubation: 48 h, 37 °C

SMILES | DuctApe activity index
O=C(CO)[C@@H](O)[C@H](O)[C@@H](O)C(=O)O [5-Keto-D-Gluconic acid] | 0 (inactive)
O=CO [Formic acid] | 0.333 (inactive)
O=C(O)CC(O)C(=O)O (racemic) [DL-Malic acid] | 8 (active)
COC(=O)CCC(=O)O [Mono-Methylsuccinate] | 1.33 (inactive)
C[C@@H](O)CC(=O)O [b-Hydroxybutyric acid] | 1 (inactive)
O=C(O)[C@H](O)[C@@H](O)C(=O)O [L-Tartaric acid] | 0 (inactive)
C[C@H](O)C(=O)O [L-Lactic acid] | 8 (active)
O=C(O)CCC(=O)C(=O)O [a-Ketoglutaric acid] | 6.67 (active)
O=C(O)CC(=O)O [Malonic acid] | 0 (inactive)
O=C(O)[C@H]1OC(O)[C@H](O)[C@@H](O)[C@H]1O (stereo partly drawn) [D-Galacturonic acid] | 9 (active)
